Our source for the Percent Effect values is ChEMBL document CHEMBL3988442, “University of Dundee, Small-Polar-MMV Screening Library” (2021).

In assay [1] the target is T1, Aspartate--tRNA(Asp/Asn) ligase (Mycobacterium tuberculosis (strain ATCC 25618 / H37Rv)) (UniProt P9WFW3). Also: in the data most compounds retested in dose-response had high values.
T1 sequence (whole entry): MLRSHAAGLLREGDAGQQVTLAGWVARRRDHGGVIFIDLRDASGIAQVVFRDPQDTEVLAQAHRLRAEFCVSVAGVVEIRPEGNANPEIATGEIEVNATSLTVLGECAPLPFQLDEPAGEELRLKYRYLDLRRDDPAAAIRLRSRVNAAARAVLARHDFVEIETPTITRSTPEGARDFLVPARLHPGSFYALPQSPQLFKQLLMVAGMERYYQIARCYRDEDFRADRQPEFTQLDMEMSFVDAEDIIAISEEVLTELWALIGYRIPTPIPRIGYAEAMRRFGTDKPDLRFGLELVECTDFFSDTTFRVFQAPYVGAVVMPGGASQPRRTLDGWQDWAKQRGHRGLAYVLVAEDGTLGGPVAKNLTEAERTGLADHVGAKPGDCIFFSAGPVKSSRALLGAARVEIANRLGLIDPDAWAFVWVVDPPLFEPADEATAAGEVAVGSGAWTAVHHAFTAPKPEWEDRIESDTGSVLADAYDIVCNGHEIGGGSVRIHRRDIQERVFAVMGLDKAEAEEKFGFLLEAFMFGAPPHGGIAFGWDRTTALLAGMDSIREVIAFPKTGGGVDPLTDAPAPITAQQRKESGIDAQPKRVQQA
The assay can be described thus: Assay for Asp RNA synthetase-1 from Mycobacterium tuberculosis. The following applies: 30 µM. The format is functional. Set-up: scale not given: direction of the effect not stated beside the values.

Assay [2] addresses Shiga toxin 2 (Escherichia coli O157:H7) (UniProt P09385+P09386). The assay can be described thus: E. coli 0.157:H7 Shiga Toxin SOP - stx2 screening assay. On the set-up: scale not given: direction of the effect not stated beside the values. The following applies: 30 µM. Type of assay: functional.

As for `CCOCC(O)CN1CCN(C(=O)C2CC2)CC1` (configuration not stated), the results for the Percent Effect in assay [1] and in assay [2] were 1.82% and 21.4%, respectively.
Taken in the same sequence, the figures for `CC(C(=O)NCc1ccnc(N2CCCC2)c1)n1cncn1` (configuration not stated) were -2.83% and 27.3%.
For `Cc1cc(CN(C)C(=O)NCC(C)N2CCc3ccccc32)no1` (configuration not stated), in that order: -1.27% and -6.14%.
Turning to `CC(C)(O)C1CCN(C(=O)Nc2nc(-c3ccccc3)ns2)CC1`, the figures for the Percent Effect in assay [1] and in assay [2] were 1.51% and -6.7%, respectively.
Regarding `CCc1ccc(S(=O)(=O)Nc2cc(C(=O)O)c(F)cc2F)s1`, the values for the Percent Effect in assay [1] and in assay [2] were -4.19% and -16.1%, respectively.
Taken in the same sequence, the figures for `Cc1ccc(-n2nnc(C(=O)NS(C)(=O)=O)c2C2CC2)cc1` were 0.379% and -7.97%.
Taken in the same sequence, the figures for `COCC(=O)N1CCC(c2cccc(Cc3ccc(F)cc3)n2)CC1` were 1.18% and -10.6%.
Regarding `CCOC(=O)[C@]12CCCN(Cc3nccs3)C[C@H]1CN(C(C)=O)C2`, the Percent Effect in assay [1] was 2.52%; in assay [2] it was -5.93%.
Turning to `COCC(=O)N1CCN(Cc2coc(-c3cccc(F)c3)n2)CC1`, the Percent Effect was -1.18% in assay [1] and 16.9% in assay [2].
Taken in the same sequence, the figures for `Cc1oc(-c2nc(C#N)c(N(C)C)o2)cc1S(=O)(=O)N1CCCC1` were 0.145% and -18.1%.
`COCCN1CCN(C(=O)c2cc(C(C)C)on2)[C@H]2CS(=O)(=O)C[C@H]21`: the Percent Effect in assay [1] is -3.12%; in assay [2] it was -5.69%.
Taken in the same sequence, the figures for `COC1CCCN(Cc2nc(Cc3ccccc3F)no2)C1` (configuration not stated) were -7.18% and 6.38%.
`CN1[C@H](Cn2cncn2)C[C@@H]2CN(Cc3cccc(C#N)c3)CC[C@@H]21`: the Percent Effect in assay [1] was 0.0985%; in assay [2], -24.3%.
As to `O=C(Cc1csc(-c2ccc(Cl)cc2)n1)NC(C(=O)O)c1ccccc1` (configuration not stated), the Percent Effect in assay [1] was 1.86%; in assay [2], -21.9%.
For `Cn1cc(Br)c(=O)c(NS(=O)(=O)c2ccc(F)cc2)c1`, in that order: -2.87% and -1.63%.
Take `O=C(Cn1cnc(NC(=O)CC2CCCC2)n1)NCc1ccccc1`: the Percent Effect was -1.37% in assay [1] and 12.3% in assay [2].
